Reference: ChEMBL document CHEMBL4513216, “Probing the Open Global Health Chemical Diversity Library for Multistage-Active Starting Points for Next-Generation Antimalarials” (ACS Infect Dis, 2020)
The whole screen tested about 69,000 compounds, of which about 8,600 (12%) showed an effect of 50% or more. The sample as a whole holds a higher share of strong results than the screen did.

Test system: Plasmodium berghei
Test: Screen against P. berghei liver stage (PbLuc), transformed with Luciferase, at 10uM
Format: functional, HepG2
Conditions: tested at 10 uM

Structure (SMILES) | INHIBITION [%]
COc1ccc(CNCc2nnc3n2CC(C(F)(F)F)CC3)cc1 (stereo unspecified) | 27.5
O=C(Nc1cccnc1)C1CCCN(c2cc(-n3cccn3)ncn2)C1 (stereo unspecified) | 50.2
Cc1cc(Nc2cnccn2)nc(C2CCCN(CCO)C2)n1 (stereo unspecified) | 1.62
CCc1nccn1C1CCCN(C(=O)c2cncnc2C)C1 (stereo unspecified) | 21.6
O=C(NCc1nnc2n1CCC2)N1CCc2sccc2C1 | -8.11
c1cncc(-c2noc(CNC3CCc4ncnn4C3)n2)c1 (stereo unspecified) | 29.4
Cc1ccccc1C(=O)N1CCOC(c2ncc(CN(C)C)[nH]2)C1 (stereo unspecified) | -10.4
O=C(Nc1cncc(Br)c1O)c1ccon1 | 83.2
CC(c1ccc(F)cc1)n1ccnc1-c1cc2n(n1)CCCNC2 (stereo unspecified) | 58.3
CCc1ccc(C(C)NC(=O)c2ccc(CS(C)(=O)=O)o2)cc1 (stereo unspecified) | 50.8
COCCS(=O)(=O)NCc1ccc(N(C)C)c(C)c1 | 2.65
O=c1oc(-c2ccc(F)cc2)nn1CC1CCCCO1 (stereo unspecified) | 59.3
COc1cc(S(=O)(=O)N2C[C@@H](C)[C@@](C)(O)C2)c(C)cc1C | 54.5
O=C(CS(=O)(=O)C1CCCC1)NC1CCc2nccn2C1 (stereo unspecified) | 19.2
Cc1ncccc1C(=O)NCc1ccccc1CN(C)Cc1ccco1 | 67.3
Cn1cc(CN2CCc3nc4ccccc4c(=O)n3CC2)cn1 | -10.2
CC(C)n1ccnc1C1CCN(Cc2ccc(C(F)(F)F)c(F)c2)CC1 | 42.5
CC(CO)Nc1ccc(-c2nc(Cc3ccc(F)cc3)no2)cn1 (stereo unspecified) | -37.6
Cc1ccc(Cl)cc1NCc1nc2[nH]c(C)c(C)c(=O)n2n1 | 18.3
Cc1nnc(CN(C)C2CCN(CCc3cccs3)C2)n1C (stereo unspecified) | 21.8
Cc1c(C(C)N)cnn1-c1cccc2ccccc12 (stereo unspecified) | 7.24
CNS(=O)(=O)c1cnccc1N1CCN(C(C)C)CC1 | -5.26
COCCCN(Cc1ccccc1Cl)C1CCS(=O)(=O)C1 (stereo unspecified) | 33.4
NC(=O)C1CCN(C(=O)NCc2ccccc2-n2cccn2)C1 (stereo unspecified) | 0.914
Cc1nc(C2CCCN2C(=O)c2ccccc2)ncc1C(N)=O (stereo unspecified) | 40.4
CCN(CC)C(=O)CSc1ncc[nH]1 | 44.2

Structure (SMILES) | INHIBITION [%]
Cc1cccc(OCCC(=O)N2CCCN(CC(N)=O)CC2)c1C | 55.9
COc1ccccc1OCC(=O)NS(=O)(=O)c1ccc(Cl)s1 | 31.3
CN(C)C(=O)N1CCc2c(nnn2C)C1COCC1CC1 (stereo unspecified) | 12.7
Cn1cc(CNCC2Cn3nnc(-c4ccccc4)c3CO2)cn1 (stereo unspecified) | 62
Cc1ccc(C(=O)N2CCC3(CC2)CC(N2CCOCC2)C3)cc1 | 55.7
c1cnc(N2CCCC3(CN(CC4CCOCC4)CCO3)C2)cn1 (stereo unspecified) | -36
COc1cc(-n2cccc2)c(Cl)cc1C(N)=O | -90.8
Nc1cc(-c2cccs2)nn(CC(=O)N2CCc3ccccc32)c1=O | 72.2
Cc1oc(C)c(C(=O)NCc2ccccc2CN(C)C)c1C | 25.55
COCCN1CCn2cc(CNC(=O)c3cnn(C)c3)nc2C1 | 16.8
CC(=O)NCC(=O)NC1CCc2nccn2C1 (stereo unspecified) | 40.6
CC(C)N1CCOCC2(CN(Cc3cccs3)CCO2)C1 (stereo unspecified) | 41.2
COCCN1CCC2(CCCN(c3ncc(F)cn3)C2)C1 (stereo unspecified) | 24.9
Cn1ccnc1CN1CCOC(C)(C(=O)N2CCOCC2)C1 (stereo unspecified) | 35.2
Cc1cc(C)nc(N2CCC(C(=O)Nc3n[nH]c(CC(C)C)n3)CC2)n1 | 4.93
CCCOCC(=O)N1CCc2nc(NC)nc(C(=O)N3CCCC3)c2C1 | -5.08
Cc1cc2n(n1)CC(CNC1CCN(Cc3ccccc3C)CC1)CN2 (stereo unspecified) | 16.6
O=C(NC1CCCCC1)C1CCCN(C(=O)Nc2ccccn2)C1 (stereo unspecified) | 66.1
O=C(c1ccncn1)N1CCC[C@]2(C[C@@H](OCc3ccccn3)CO2)C1 | 43.9
NCC(=O)N1CCC(c2ccnc(Nc3cc(C(F)(F)F)ccn3)n2)C1 (stereo unspecified) | 19.3
Cn1ccc(C(=O)NCc2ccc(CN3CCCCC3)cc2)cc1=O | -19.9
Cn1ncnc1-c1ccnc(NCc2ccncc2)n1 | 14.5
O=C(CCc1ccsc1)NCc1ccnc(OC2CCOCC2)c1 | -8.91
Cc1noc(C)c1CC(=O)N1CCC(Nc2cccnn2)CC1 | 17.883
COC(=O)NCC(=O)N1CCc2cc(Cl)cc(Cl)c2C1 | -10.9
Cc1cccc(N2CC3(CCN(S(=O)(=O)C4CC4)C3)C2)n1 | 34.6

Structure (SMILES) | INHIBITION [%]
CC(=O)N1CCC2(CC1)CN(C(=O)[C@@H]1CSCN1)c1ccc(Cl)cc12 | 30.5
COc1ncccc1C(=O)N1CCCC(n2ccnc2)C1 (stereo unspecified) | -5
CC(=O)N[C@@H]1CN(C(=O)c2ccc[nH]2)C[C@H]1c1ccc(C)o1 | 45.1
CO[C@H]1CC[C@H]2[C@H]1OCCN2C(=O)c1nn(C)c2ccccc12 | 47.4
Cc1nn(C)c(C)c1-c1ccnc(N(C)Cc2nc(C(C)C)no2)n1 | 68.2
Cc1ccc(C(=O)N2CCC(Oc3ccccc3)CC2)c(=O)[nH]1 | 29.4
Cc1ccc(CN2CCOC3(CCCN(C(=O)c4ccco4)C3)C2)s1 (stereo unspecified) | 28.5
O=C(CC1CC1)N[C@@H]1CN(Cc2ccncc2)C[C@@H]2CCCO[C@@H]21 | 33.4
CCOc1ccccc1CC(=O)N1C[C@@H](C(=O)O)[C@H](C2CC2)C1 | 2.66
CCc1nnc2n1CCN(C(C(=O)N(CC)CC)c1ccccc1)C2 (stereo unspecified) | 19.4
O=C([C@@H]1C[C@@H]2CCN(C3CCOCC3)C[C@@H]2O1)N1CCOCC1 | -9.26
Cc1ccc(C(O)CNC(=O)Nc2cc(C)nn2C)cc1 (stereo unspecified) | -11.735
CNC(=O)CN([C@H]1C[C@H]2CCOC[C@H]2C1)S(=O)(=O)c1ccccc1 | 19.2
CCn1ncc2c1C(COC)N(C(=O)c1cscn1)CC2 (stereo unspecified) | 38.5
CC1c2ncc(CNC(=O)C3CC3)n2CCN1Cc1ccncc1 (stereo unspecified) | 6.55
Cn1cc(CN2CCC3(CCC(C(=O)NCC4CC4)C3)CC2)cn1 (stereo unspecified) | 20.1
Cc1ccc(OCC(O)CN2CCC(Cn3cccn3)CC2)cc1 (stereo unspecified) | 28.5
CS(=O)(=O)c1cccc(C(N)c2ccc(Cl)cc2)c1 (stereo unspecified) | -53.2
CCN(CC)S(=O)(=O)c1ccc(CNC(=O)N2CCC(C#N)CC2)cc1 | 45.7
CN(C)Cc1cc(=O)n2c(n1)CN(S(=O)(=O)C1CC1)CCC2 | 21.6
Cc1ccc(C2COCCN2C(=O)c2ccsc2)o1 (stereo unspecified) | 3.77
CCn1nc(NC(=O)Cn2ccc(C(C)=O)n2)c2ccccc21 | 7.38
Cn1cc(C2CCCN2C(=O)CCCc2ccccn2)cn1 (stereo unspecified) | 62.6
COCC(=O)NC(C)c1sc(-c2ccccc2F)nc1C (stereo unspecified) | 84.2
CCc1c(C)nc2ccccc2c1N1CCC(O)CC1 | 24.4
Cc1cc2nc(SCC(=O)N3CCCC3)n(-c3ccccc3)c(=O)c2[nH]1 | 16.6

Structure (SMILES) | INHIBITION [%]
COc1ccc(N2CCC(NC(=O)c3ccc(C#N)cc3)CC2)cc1 | 41.8
CCC1C(=O)NCCN1c1ccnc(C(C)(C)C)n1 (stereo unspecified) | 26.8
CC1CCCN(C(=O)c2occc2COc2cccc(C#N)c2)C1 (stereo unspecified) | 35.1
CCc1ccccc1OCCN(C)C(=O)CN1CCCC1 | 59.1
Cc1c2ncn(CC(=O)c3ccccc3)c(=O)c2nn1C | 14.9
Cc1ncccc1CNCC1CCc2nnc(C(C)C)n2C1 (stereo unspecified) | 29.8
Cc1ccsc1C(=O)N1CC2CC1(C(=O)NCC1CC1)C2 | 23.5
O=C1CN(C(=O)C2CN(c3cccc(Cl)c3)CCO2)CCN1 (stereo unspecified) | 3.46
CC(C)c1ocnc1C(=O)Nc1cccc(Cn2ccccc2=O)c1 | 26.5
Cc1ncc(CN2CCOC(c3ccc(-c4ccccc4F)cn3)C2)s1 (stereo unspecified) | 95.3
Cc1nc(C)n(CC2CN(Cc3nc4ccccc4s3)CCO2)n1 (stereo unspecified) | 92.3
CCOCCCC(=O)N1CCCC1c1nc(-c2ccccc2F)c[nH]1 (stereo unspecified) | 29.5
c1nc(N2CCCC2)ncc1CN1CCCC(CN2CCCCC2)C1 (stereo unspecified) | 21.1
Cc1noc(C[C@@H]2COC[C@H]3CN(S(C)(=O)=O)C[C@@H]23)n1 | 26.5
O=C(C1CCCC1)N1CCn2c(nnc2C2CCCNC2)C1 (stereo unspecified) | -1.45
Cn1cc(CNC2CC3(CCN(CC4CC4)CC3)c3ccccc32)cn1 (stereo unspecified) | -40.4
Cc1ccc(CN2CCOCC2c2[nH]ncc2C)cn1 (stereo unspecified) | 13.635
COc1cc(CNCc2c(C)nn(CC(C)C)c2N(C)C)ccn1 | 77.1
COCc1nc(C2CC2)nn1-c1cccc(F)c1 | -19.8
CCc1ccsc1C(=O)N1CCN(CC(C)(C)O)CC1 | -13.5
Clc1cccc(C2CCN(c3ncnc4c3CCNC4)C2)c1 (stereo unspecified) | 83
CCc1n[nH]c(=O)c(C(=O)N2CCSCC2)c1CC | 39.3
c1ccc(CN2CCc3nnc(COc4ccccn4)n3CC2)nc1 | 21.5
